Activity change, negative = inhibition data for 60 molecules are collected here from PubChem BioAssay AID504652 (National Center for Advancing Translational Sciences (NCATS), 2011).

SMILES strings stand for the structures. The whole screen tested about 360,000 compounds, of which about 11,000 (3.1%) were called active. For the sample, actives were picked, then their nearest neighbours and some compounds at random. A number with no mark means an inactive call. Cut-off read from the data, not from the text of the source: active = activity change below about -30%; inactive = the rest.
% is set by controls: 0 for no effect and ±100 for the full control effect.

Chain of D(1A) dopamine receptor (Homo sapiens) (P21728 whole entry, looked up): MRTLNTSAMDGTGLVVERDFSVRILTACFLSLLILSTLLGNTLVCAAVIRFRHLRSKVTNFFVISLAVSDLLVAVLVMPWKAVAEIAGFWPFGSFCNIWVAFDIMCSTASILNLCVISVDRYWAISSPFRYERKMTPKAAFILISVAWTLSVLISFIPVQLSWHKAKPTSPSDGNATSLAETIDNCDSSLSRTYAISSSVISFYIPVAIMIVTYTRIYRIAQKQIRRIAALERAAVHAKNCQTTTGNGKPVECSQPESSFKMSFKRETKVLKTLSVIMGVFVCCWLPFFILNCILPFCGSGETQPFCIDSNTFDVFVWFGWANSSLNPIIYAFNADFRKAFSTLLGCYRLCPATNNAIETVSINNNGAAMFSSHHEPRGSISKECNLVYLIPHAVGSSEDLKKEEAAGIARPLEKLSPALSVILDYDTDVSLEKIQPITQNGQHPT

This experiment addresses D(1A) dopamine receptor (Homo sapiens) (UniProt P21728). Description: Antagonist of Human D 1 Dopamine Receptor: qHTS. The settings on record: HEK293 TREx D1 cells, calcium flux, dopamine EC80; at 10 µM; active compounds read low. The essentials: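 After overnight tetracycline induction at 30 C, force-coupled D1 HEK293 cells took up a no-wash calcium dye at room temperature. Compounds were added and monitored 180 s, and the response to EC80 dopamine was then recorded.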
On the technique in general: Quantitative high-throughput screening tests each substance at several concentrations.
For `Cc1cccc(OCC(=O)Nc2ccccc2F)c1`, the activity change, negative = inhibition was -0.963%.
With `CCOc1ccccc1NC(=O)Cn1c(=O)n(Cc2ccccc2)c(=O)c2c(C)c(C(=O)N(C)C)sc21`, the activity change, negative = inhibition was -72.6% (active).
Under `COc1ccccc1CNC(=O)COc1ccc(C)nc1[N+](=O)[O-]` stands 4.17%; under `Cc1ccc(NC(=O)CN2C(=O)C(c3ccc(F)cc3)=NC23CCCCCC3)c(C)c1`, 2.24%.
Take `CCOC(=O)N/N=C/c1cn(Cc2ccccc2Cl)c2ccccc12`: the activity change, negative = inhibition is -33.9% (active).
To `O=C(NCCN1CCN(Cc2ccccc2)CC1)c1cc2c(=O)[nH]c3ccccc3c2s1` belongs -7.42%; to `COc1ccc(OCC(O)CN(C)C(=O)C(C)Oc2ccccc2)cc1` (stereo not given), -13.9%.
To `N#C/C(=C\c1cccc(F)c1)c1nc(-c2cc3c(ccc4ccccc43)oc2=O)cs1` belongs -2.97%.
Under `CC(=O)NC1=NN(C(C)=O)C(C)(c2ccc(Cl)s2)S1` (stereo not given) stands 2.68%; under `CCOC(=O)c1ccc(NC(=O)C2CC(=O)NC(=Nc3ccc(C)c(C)c3)S2)cc1` (stereo not given), -1.43%.
With `COc1ccc(-c2c(C)nn3c(N4CCC(C(=O)NCCC(C)C)CC4)cc(C)nc23)cc1OC`, the activity change, negative = inhibition was -5.31%.
Under `C[C@H](NC(=O)c1nc[nH]c1C(=O)N[C@@H](C)C(=O)OC(C)(C)C)C(=O)OC(C)(C)C` stands -89.3% (active).
Under `COc1ccc(C)cc1-n1c(-c2ccc(C)cc2)cc2c1CC(C)(C)CC2=O` stands 12.6%; under `O=C(c1ccc(Cl)c([N+](=O)[O-])c1)N1CCN(c2ccccc2)CC1`, -35.8% (active); under `CCOc1cc(C)c(S(=O)(=O)NCc2ccccn2)cc1C`, -15%.
Under `CCc1ccc(Oc2coc3cc(O)ccc3c2=O)cc1` stands -2.88%; under `O=C(NC1CCCCC1)c1ccc(CNc2c(N3CCOCC3)c(=O)c2=O)cc1`, 11.4%; under `CCc1cccc(CC)c1NC(=O)Cn1c(=O)c(-c2cc(C)ccc2NC(C)=O)nc2ccccc21`, -15.1%.
For `COc1ccccc1-c1nnc(C2CCN(C(=O)c3ccc(Cl)cc3)CC2)o1`, the activity change, negative = inhibition was -12.2%.
As to `CCOc1ccc(N(C)S(=O)(=O)c2cc(-c3cnc(C)o3)ccc2OC)cc1`, the activity change, negative = inhibition was -5.97%.
Turning to `COCCNCCOCCOc1cccc(OC)c1`, the activity change, negative = inhibition is 12.6%.
To `Cc1ccc(Cl)cc1NC(=O)CCS(=O)(=O)c1ccc(Br)s1` belongs 6.29%; to `CC(NC(=O)c1cc(=O)[nH]c2ccccc12)c1ccc(F)cc1F` (stereo not given), -0.391%.
Under `Cc1cc(C)cc(OCC(=O)Nc2nc(-c3ccc(F)cc3)ns2)c1` stands -4.25%; under `Cn1c(=O)cc(OCC(=O)N2CCN(c3ccccc3)CC2)c2ccccc21`, -4.64%; under `CCOc1ccc(C(=O)NC(=S)Nc2ccc(N3CCOCC3)c(Cl)c2)cc1[N+](=O)[O-]`, -18.8%.
As to `CCOC(=O)N1CCN(CC(=O)c2ccc3c(c2)CCN3)CC1`, the activity change, negative = inhibition is -32.2% (active).
To `CCCCOc1ccc(C(=O)Nc2cccc(-c3nc4ccccc4o3)c2C)cc1` belongs -0.438%; to `Cc1ccc(OCc2nc(C#N)c(N3CCCC3)o2)cc1`, -1.06%.
To `Cc1c(C(=O)N(C)C)sc2c1c(=O)n(-c1ccc(F)cc1)c(=O)n2CC(=O)N(C)c1ccccc1` belongs -0.832%; to `O=C1C=C(c2ccc(Cl)cc2)C(=O)N1Nc1ccccc1`, -47.7% (active).
For the molecule `Cc1ccc(Cl)cc1-c1ccc(/C=N/n2cnnc2)o1`, the activity change, negative = inhibition is -37.1% (active).
`Cc1ccc(-c2nnc(Nc3cccc(Br)c3)c3ccccc23)cc1S(=O)(=O)NCC1CCCO1` (stereo not given): the activity change, negative = inhibition is -11.8%.
Consider `COc1cccc(Cn2c(CNS(=O)(=O)c3ccc(Cl)s3)nc3cccnc32)c1`, for which the activity change, negative = inhibition is 25.3%.
Under `O=C(OCc1cc(=O)n2ccsc2n1)C1(c2ccc(Cl)cc2)CC1` stands 5.81%.
On to `Cc1cccc2c1cnn2C(=O)CCC(=O)NC1CCCCC1`, for which the activity change, negative = inhibition was 11.5%.
Under `Cc1c(Cl)cccc1-c1ccc(CNCCCSc2nnnn2C)o1` stands -35% (active); under `Cc1ccc(CNC(=O)CCc2c(C)nn(-c3ccc(N4CCCC4)nn3)c2C)cc1`, -0.419%.
Under `CC(=O)c1ccc(N2CCN(C3C(=O)c4ccccc4N3C(C)=O)CC2)cc1` (stereo not given) stands 3.13%; under `O=C(Nn1cnnc1)c1ccc([N+](=O)[O-])cc1`, -2.94%.
To `Nc1nc(NC(=O)/C=C/c2ccccc2)nn1-c1ccccc1` belongs -60.9% (active); to `CC(=O)c1ccc(NC(=O)c2ccc(-n3cncn3)c([N+](=O)[O-])c2)cc1`, 2.28%.
For `COc1ccc(-c2cn3c(n2)sc2cc(C(=O)Nc4ccc(F)cc4)ccc23)cc1`, the activity change, negative = inhibition is -1.55%.
Turning to `CC(C)(O)C#Cc1ccc(CN2CCC(CO)(CCc3ccccc3)CC2)cc1`, the activity change, negative = inhibition was 10.7%.
Under `CN(CC(=O)NNC(=O)CNC(=O)c1ccccc1Cl)S(=O)(=O)c1ccc(Cl)cc1` stands -11.4%.
To `CCOc1ccccc1N(CC)C(=O)Nc1cn(C)c(=O)c2ccccc12` belongs -33.9% (active); to `O=C(c1ccco1)n1nc(-c2ccc(Cl)cc2)nc1NCc1ccccc1`, -12.9%.
Under `CN(C(=O)c1ccc2c(c1)N(Cc1cccc(Cl)c1)C(=O)c1ccccc1S2=O)C1CCCCC1` (stereo not given) stands 2.7%; under `Cc1ccc(Nc2nnc(SC(C)C(=O)NC3CC3)s2)cc1` (stereo not given), -6.59%.
In the case of `Cc1nn(C(=O)c2c(F)cccc2F)c(C)c1S(=O)(=O)N1CCOCC1`, the activity change, negative = inhibition is 10.5%.
Consider `Cc1ccc(NC(=O)c2cccc(S(=O)(=O)N3CCCc4ccccc43)c2)nc1`, for which the activity change, negative = inhibition is 3.95%.
For the molecule `O=C(CNC1CCCCC1)NCC1(c2ccccc2)CCCC1`, the activity change, negative = inhibition is 4.83%.
Consider `NS(=O)(=O)c1ccc(CNC(=O)c2cccc(Oc3ccccc3)c2)cc1`, for which the activity change, negative = inhibition is -38.4% (active).
Consider `CC(C)c1ccc(NC(=O)c2ccc(Cn3nc(N4CCN(c5ccccc5)CC4)ccc3=O)o2)cc1`, for which the activity change, negative = inhibition is -6.07%.
Under `COc1cc(C(CCN2CCN(c3ccccc3)CC2)c2c(OC)cc(OC)c3ccc(=O)oc23)cc(OC)c1OC` (stereo not given) stands -74% (active).
In the case of `O=C(O)c1cccnc1Sc1ncnc2sc3c(c12)CCC3`, the activity change, negative = inhibition was 11.4%.
To `COc1ccc(Cl)cc1NC(=O)Cn1nc(-c2ccc(C)cc2)n(C)c1=S` belongs -37.4% (active); to `CCOC(=O)Cn1c(=O)n(-c2ccccc2OC)c2nc(-c3cccc(F)c3)nc(C(N)=O)c21`, -25%; to `O=C(O)c1ccc(Cn2c(SCc3ccc(F)cc3)nc3ccncc32)cc1`, 11.2%.
On to `COc1cc(NC(=O)CCS(=O)(=O)c2ccc3c(c2)oc(=O)n3C)cc(OC)c1`, for which the activity change, negative = inhibition is -5.28%.
